Assay [1] in a line: qHTS assay to identify small molecule antagonists of the estrogen related receptor signaling pathway with the pleiotropic PPARgamma coactivator (PGC) from Tox21 10K library - cell viability counter screen (AID 1224840; active means well fitted cell-killing curve with a large enough effect in the repeat runs, not every such curve was filed as active; further: nearly all actives have a fitted effect of over 40% in size; further: potency means the concentration at half of the fitted maximal effect). In outline: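 Viability counter screen, PGC/ERR cells: 17.5 h compound exposure at 37 C, CellTiter-Fluor fluorescence endpoint.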
A general note: Quantitative high-throughput screening tests each substance at several concentrations.

A short description of assay [2]: qHTS assay to identify small molecule antagonists of the estrogen related receptor signaling pathway with the pleiotropic PPARgamma coactivator (PGC) from Tox21 10K library (AID 1224841; call rule not given here; further: actives are mostly falling curves and most rising ones were filed inactive; nearly all actives have a fitted effect of over 50% in size; further: potency means the concentration at half of the fitted maximal effect). The method, boiled down:
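In the PGC/ERR line, DMSO solutions of test chemicals are pin-delivered to 2,000 cells/well six hours after dispensing. Following eighteen hours' incubation, One-Glo reagent is added and luminescence recorded.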

Assay [3] is described as follows: qHTS assay to identify small molecule agonists of the estrogen related receptor signaling pathway with the pleiotropic PPARgamma coactivator (PGC) from Tox21 10K library (AID 1224842; active means well fitted curve in the direction sought with a large enough effect in the repeat runs; an effect the other way counts as inactive or inconclusive; further: nearly all actives have a fitted effect of over 15% in size). The method, boiled down: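 PGC/ERR reporter cells (NTP line) were seeded 2,000 per well, rested 6 h at 37 C/5% CO2, then pin-dosed with compounds in DMSO for 18 h at 37 C; luciferase read by One-Glo luminescence after 30 min at room temperature.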

Assay [4] addresses Thyrotropin receptor (Homo sapiens) (UniProt P16473). Description: qHTS assay to identify small molecule agonists of the thyroid stimulating hormone receptor (TSHR) signaling pathway (AID 1224843). Further: nearly all actives have a fitted effect of over 45% in size. Further: potency means the concentration at half of the fitted maximal effect. The method, boiled down:
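Compounds are titrated over 15 concentrations, in triplicate, onto TSHR-HEK293 cells seeded at 800/well. Plates sit 30 min at room temperature before cAMP-d2 and anti-cAMP cryptate are added; signal is read after a further hour.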

Assay [5] can be described thus: qHTS assay to identify small molecule agonists of the hypoxia (HIF-1) signaling pathway - cell viability counter screen (AID 1224844). Further: nearly all actives have a fitted effect of over 50% in size. Further: potency means the concentration at half of the fitted maximal effect. The method, boiled down: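 Same wells as the HIF-1 reporter screen; ME-180 cells carrying HRE-bla, 17 hr treatment at 37C; CellTiter-Glo luminescence read after 30 min at room temperature.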
A short description of assay [6]: qHTS assay to identify small molecule agonists of H2AX (AID 1224845; active means well fitted activation curve with a large enough effect in the signal ratio in the repeat runs, not every such curve was filed as active; the % refers to the signal ratio; further: potency means the concentration at half of the fitted maximal effect). In outline: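 Wild-type CHO-K1 cells plated overnight, then exposed 3 hr at 37C to compounds at 15 concentrations (0.76% DMSO). Lysed, then HTRF anti-pH2AX(S139)-cryptate/anti-H2AX-d2 detection after 24 hr at room temperature; emissions 665 and 620 nm.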
Assay [7] in a line: qHTS assay to identify small molecule agonists of the hypoxia (HIF-1) signaling pathway (AID 1224846; active means well fitted activation curve with a large enough effect in the signal ratio in the repeat runs, not every such curve was filed as active; the % refers to the signal ratio). In outline:
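In ME-180 cells bearing an HRE-bla construct, 17 h treatment with DMSO-dissolved compounds at 37C was followed by CCF4-AM loading to quantify reporter induction.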

Assay [8] is described as follows: qHTS assay to identify small molecule agonists of H2AX - cell viability counter screen (AID 1224847). Further: nearly all actives have a fitted effect of over 30% in size. Further: potency means the concentration at half of the fitted maximal effect. On activity change, negative = cytotoxicity: top concentration of the series differs between compounds. The method, boiled down: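 CHO-K1 wt, 1000 cells/well, o/n 37C; cpds 15 conc, 3 h 37C, 0.76% DMSO; CellTiter-Glo, 30 min RT, luminescence.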
The target in assay [9] is Nuclear receptor subfamily 1 group I member 3 (Homo sapiens) (UniProt Q14994). The experiment in a line: qHTS assay to identify small molecule agonists of the constitutive androstane receptor (CAR) signaling pathway (AID 1224839; active means well fitted curve in the direction sought with a large enough effect in the repeat runs; an effect the other way counts as inactive or inconclusive;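 further: HepG2 cells stably carrying human CAR and a CYP2B6 luciferase reporter; series mostly up to about 92 µM; nearly all actives have a fitted effect of over 15% in size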). The method, boiled down:
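Luminescence read-out (ONE-Glo, 30 min, room temperature) from double-stable HepG2-CYP2B6-hCAR cells exposed 24 h to 15-point compound series in presence of 0.75 uM PK11195 final.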

The target is the same in assay [10]. The experiment in a line: qHTS assay to identify small molecule antagonists of the constitutive androstane receptor (CAR) signaling pathway (AID 1224838; active means well fitted curve in the direction sought with a large enough effect in the repeat runs; an effect the other way counts as inactive or inconclusive; further: nearly all actives have a fitted effect of over 40% in size). The method, boiled down: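 CITCO-stimulated (50 nM final) HepG2 cells stably transfected with hCAR and CYP2B6-2.2kb luciferase were exposed to compounds at 15 concentrations for 24 h at 37 C/5% CO2. A luciferase reagent was added and luminescence recorded after 30 min.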

Where “and” joins values, the source holds several entries; their conditions need not be identical. Identical values can stand only once. Inconclusive results are not listed. Where a structure was tested more than once in an assay, its records may differ in their call. Calls of active or inactive are those of the source. Unless noted, the call rests on the fitted dose curve.

Results on 35 compounds are retold here after PubChem BioAssay (Tox21).
On the % scale 0 is the no-effect control and ±100 the full control effect.

Thyrotropin receptor (Homo sapiens), sequence (P16473 whole entry, looked up): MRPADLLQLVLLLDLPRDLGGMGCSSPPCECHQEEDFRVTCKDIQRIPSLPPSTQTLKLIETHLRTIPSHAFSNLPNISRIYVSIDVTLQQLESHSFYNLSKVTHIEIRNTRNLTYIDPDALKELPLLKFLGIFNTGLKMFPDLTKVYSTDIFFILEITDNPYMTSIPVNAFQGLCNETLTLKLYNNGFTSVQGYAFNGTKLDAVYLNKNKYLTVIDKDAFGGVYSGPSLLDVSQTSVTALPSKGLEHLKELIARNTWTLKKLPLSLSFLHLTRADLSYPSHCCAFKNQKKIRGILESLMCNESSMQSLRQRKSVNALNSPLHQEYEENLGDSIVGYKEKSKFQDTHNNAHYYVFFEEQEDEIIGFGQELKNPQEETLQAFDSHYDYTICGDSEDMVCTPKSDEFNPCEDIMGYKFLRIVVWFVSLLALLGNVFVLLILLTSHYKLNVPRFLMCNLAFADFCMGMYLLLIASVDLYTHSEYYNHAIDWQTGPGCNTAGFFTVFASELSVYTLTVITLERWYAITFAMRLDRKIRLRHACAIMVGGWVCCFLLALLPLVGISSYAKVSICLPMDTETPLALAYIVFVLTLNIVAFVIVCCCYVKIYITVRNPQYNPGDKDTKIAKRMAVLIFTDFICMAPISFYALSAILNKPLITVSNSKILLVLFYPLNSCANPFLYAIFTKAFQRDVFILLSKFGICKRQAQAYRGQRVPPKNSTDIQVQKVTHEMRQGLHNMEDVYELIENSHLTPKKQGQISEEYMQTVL
Nuclear receptor subfamily 1 group I member 3 (Homo sapiens), sequence (Q14994 whole entry, looked up): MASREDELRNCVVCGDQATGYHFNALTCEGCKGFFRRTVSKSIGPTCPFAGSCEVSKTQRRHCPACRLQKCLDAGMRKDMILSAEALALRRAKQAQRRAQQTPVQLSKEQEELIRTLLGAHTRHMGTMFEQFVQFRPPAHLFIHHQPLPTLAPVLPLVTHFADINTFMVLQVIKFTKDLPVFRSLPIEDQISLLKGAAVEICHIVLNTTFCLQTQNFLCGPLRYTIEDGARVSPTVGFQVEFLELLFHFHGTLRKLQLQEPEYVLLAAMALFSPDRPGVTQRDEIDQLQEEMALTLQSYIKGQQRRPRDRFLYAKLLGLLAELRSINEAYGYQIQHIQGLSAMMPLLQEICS

As for `CCCCC(CC)COC(=O)C(C#N)=C(c1ccccc1)c1ccccc1` (stereo not drawn), the Potency result in [1], in assay [2], in assay [4], in assay [5], in assay [6] and in assay [8] was “inactive” throughout. Also, the outcome in [3] and in assay [7] was inactive.
`CN(C)CCC(c1ccc(Cl)cc1)c1ccccn1` (stereo not drawn): the Potency entry in assay [1], in assay [4], in assay [5], in assay [6] and in assay [8] was “inactive” in each case.
On to `CC(c1cc2ccccc2s1)N(O)C(N)=O` (stereo not drawn), for which the Potency entry in assay [1], in assay [5] and in [6] was “inactive” in each case. Further, the outcome in assay [7] was inactive.
For the compound `C=CCOC(=O)c1ccccc1C(=O)OCC=C`, the Potency entry in [1], in assay [4], in [5] and in assay [6] was “inactive” each time. For the same compound, the call in assay [7] was inactive.
For `CC(O)COCC(C)O` (stereo not drawn), the Potency result in assay [1], in assay [4], in assay [5], in assay [6] and in assay [8] was “inactive” throughout. Besides, in assay [7], the compound was called inactive.
On to `C#C[C@]1(O)CC[C@H]2[C@@H]3CCC4=CC(=O)CC[C@@H]4[C@H]3CC[C@@]21C`, for which the Potency entry in assay [9], in assay [1], in assay [4], in assay [5] and in [8] was “inactive” each time. In [6], the Potency is 28.4 µM (active) and 19.6 µM (active).
In the case of `c1ccc(OCCOc2ccccc2)cc1`, the Potency entry in [10], in assay [1], in [4], in [5], in assay [6] and in assay [8] was “inactive” in each case. The compound was called inactive in assay [7].
On to `O=P(OC(CCl)CCl)(OC(CCl)CCl)OC(CCl)CCl`, for which the Potency result in assay [1] and in assay [8] was “inactive” throughout. The Potency in assay [2] was 54.2 µM (active) and 54.5 µM (active). The compound was called inactive in [3] and in assay [7].
As for `Nc1ccccc1[N+](=O)[O-]`, the Potency entry in [1], in assay [2], in assay [4], in [5], in [6] and in assay [8] was “inactive” in each case. In addition, the compound was called inactive in assay [3] and in assay [7].
As for `CCCCC(CC)COC(=O)CS` (stereo not drawn), the Potency result in [1], in assay [2], in [4], in assay [5], in [6] and in assay [8] was “inactive” in each case. The compound was called inactive in [3] and in [7].
Turning to `OCCOCCN1CCN(C2=Nc3ccccc3Sc3ccccc32)CC1`, the Potency result in assay [1], in assay [4], in assay [5] and in assay [6] was “inactive” throughout. Further, the compound was classed as inactive in assay [7].
In the case of `CC1=CCC2CC1C2(C)C` (stereo not drawn), the Potency entry in assay [1], in assay [4], in assay [5], in [6] and in [8] was “inactive” in each case. The call in [7] was inactive.
On to `Nc1cc([N+](=O)[O-])ccc1O`, for which the Potency entry in [10], in assay [9], in [2], in assay [4], in assay [5] and in assay [8] was “inactive” throughout. The outcome in [3] and in assay [7] was inactive.
For the compound `COc1ccc(Nc2ccccc2)c(C)c1`, the Potency entry in assay [1], in assay [2], in [4], in assay [5] and in assay [6] was “inactive” in each case. The outcome in assay [3] and in [7] was inactive. Besides, the Potency entry in assay [8] is “inactive and 101 µM (active)”.
As for `Cc1ccc2oc(=O)ccc2c1`, the Potency result in [10], in [1], in assay [4], in assay [5], in assay [6] and in [8] was “inactive” each time. Further, the outcome in assay [7] was inactive.
Take `C[C@H]1C[C@@H]2[C@H]([C@@H](O)C[C@@]3(C)[C@H]2CC[C@]3(O)C(=O)CO)[C@@]2(C)C=CC(=O)C=C12`: the Potency entry in assay [1], in assay [2], in assay [5], in assay [6] and in assay [8] was “inactive” in each case. In addition, in assay [3], the call was inactive.
For `CC(C)CC(=O)CC(C)C`, the Potency entry in assay [1], in assay [2], in assay [5], in assay [6] and in assay [8] was “inactive” each time. For the same compound, the outcome in assay [3] and in assay [7] was inactive.
As to `CCCCCCCCCC`, the Potency entry in assay [1], in assay [4], in [5], in assay [6] and in assay [8] was “inactive” throughout. Moreover, the call in assay [7] was inactive.
For `CC(=O)CC(=O)Nc1ccccc1`, the Potency entry in assay [1], in [5] and in [6] was “inactive” each time. The Potency in [4] is 19.3 µM (active) and inactive. Also, the result in assay [7] was inactive.
With `Cc1cnc(C(=O)NCCc2ccc(S(=O)(=O)NC(=O)NC3CCCCC3)cc2)cn1`, the Potency result in [1], in assay [4] and in [5] was “inactive” in each case.
Regarding `CCc1cccc(C)c1N`, the Potency entry in assay [1], in assay [2], in assay [4], in assay [5], in assay [6] and in assay [8] was “inactive” in each case. For the same compound, the compound was called inactive in assay [3] and in assay [7].
For the compound `FC(F)(F)c1ccc(Cl)c(Cl)c1`, the Potency entry in [1], in assay [4], in assay [5], in assay [6] and in [8] was “inactive” each time. In addition, in [7], the outcome was inactive.
For the compound `O=S(=O)(O)c1ccc2ccccc2c1`, the Potency result in assay [1], in assay [4], in assay [5] and in assay [6] was “inactive” throughout. For the same compound, in assay [7], the compound was classed as inactive.
On to `OCc1cccnc1`, for which the Potency entry in assay [1], in assay [5] and in assay [6] was “inactive” each time.
As to `c1ccc2scnc2c1`, the Potency result in [1], in assay [4], in assay [5], in assay [6] and in assay [8] was “inactive” throughout. In [7], the compound was classed as inactive.
Turning to `CCN(CC)CCCC(C)Nc1ccnc2cc(Cl)ccc12` (stereo not drawn), the viability change, negative = cytotoxic in assay [1] is -1.36% [at 8.39 µM] (inactive) and -20.9% [at 19 µM] (inactive). Besides, the activity change, negative = cytotoxicity in [5] was -3.66% [at 15.8 µM] (inactive). Further, in assay [6], the activation (H2AX phosphorylation) was 3.5% [at 14 µM] (inactive) and -4.76% [at 31.6 µM] (inactive).
On to `O=C(O)[C@H](O)[C@@H](O)[C@H](O)[C@H](O)CO`, for which the Potency entry in [1], in [5], in [6] and in assay [8] was “inactive” each time. Besides, in assay [7], the compound was classed as inactive.
Consider `O=S1(=O)CC=CC1`, for which the Potency entry in assay [1], in assay [4], in assay [5], in assay [6] and in assay [8] was “inactive” in each case. Also, the compound was classed as inactive in [7].
For the compound `COc1ccc2cc([C@H](C)C(=O)O)ccc2c1`, the Potency result in [10], in assay [1], in assay [4], in [5], in assay [6] and in assay [8] was “inactive” throughout.
For the compound `Cc1cc(C)c(C)cc1C`, the Potency entry in [1], in assay [4], in assay [5], in assay [6] and in [8] was “inactive” each time. Moreover, the compound was called inactive in assay [7].
For the compound `O=C(O)c1cc(C(=O)O)cc(S(=O)(=O)O)c1`, the Potency entry in assay [1], in assay [4], in [5], in assay [6] and in assay [8] was “inactive” each time. In addition, the outcome in [7] was inactive.
Turning to `CCCCCCCCCCCCCCO`, the Potency result in assay [1], in assay [4], in assay [5], in assay [6] and in [8] was “inactive” each time. Further, the result in [7] was inactive.
Take `C=C(C)C(=O)O[C@H]1C[C@@H]2CC[C@@]1(C)C2(C)C`: the Potency in assay [1] is 13.6 µM (active) and inactive; in assay [2] it was 60.8 µM (active) and inactive; in [5], 1.94 µM (active) and inactive; in assay [6], 2.24 µM (active) and inactive. Also, the outcome in [3] and in [7] was inactive. In addition, the Potency result in assay [4] was “inactive”.
With `CC(C)(C)[C@@H](O)[C@@H](Cc1ccc(Cl)cc1)n1cncn1`, the Potency entry in assay [1], in assay [4], in assay [5], in assay [6] and in assay [8] was “inactive” throughout. In addition, in assay [7], the compound was classed as inactive.
Turning to `Cc1ccc(S(N)(=O)=O)cc1`, the Potency entry in assay [1], in assay [4], in assay [5], in assay [6] and in [8] was “inactive” throughout. The result in assay [7] was inactive.
